High-throughput results deposited in PubChem by several laboratories.
SENP8 block-1: inhibitors of human SENP8 protease | inhibition, % at 10 µM | Q96LD8 | AID 2540 | purified SENP8, Z-RLRGG-aminoluciferin cleavage, luminescence | hit rate 1.2% among 330,000; in the data active means inhibition above about 50%
Target sequence (Q96LD8 whole entry, looked up): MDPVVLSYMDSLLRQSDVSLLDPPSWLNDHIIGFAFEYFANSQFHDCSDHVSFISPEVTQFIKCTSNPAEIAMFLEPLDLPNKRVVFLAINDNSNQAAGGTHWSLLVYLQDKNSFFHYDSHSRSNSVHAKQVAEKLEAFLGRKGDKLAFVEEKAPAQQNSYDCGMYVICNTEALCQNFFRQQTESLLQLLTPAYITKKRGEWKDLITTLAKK
Platelet DG rel: modulates dense granule release in human platelets. human platelet-rich plasma, SFLLRN dense granule ATP release, luminescence. inhibition, %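 (compounds screened at 7.5 µM in platelet-rich plasma)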. hit rate 0.22% among 300,000. AID 1663;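 active means mean replicate score, as percent of positive control, at or above 50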
SENP8 block-2: blocks human SENP8 cleavage of Nedd8 substrate; Q96LD8; recombinant SENP8, Nedd8 substrate fluorescence; inhibition, % at 20 µM; hit rate 0.64% among 360,000; AID 602440; in the data active means inhibition mostly above about 40%, no sharp cut-off; inactive means mostly below about 27%
SENP6 block: inhibitors of human SENP6 protease; Q9GZR1; Recombinant SENP6 catalytic domain, aminoluciferin luminescence; inhibition, % at 10 µM; hit rate 1.8% among 330,000; AID 2599;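 active means inhibition above about 50% at the single tested dose, limit read from the data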;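 further: plate controls were DMSO wells with enzyme for no effect and DMSO wells lacking enzyme for full effect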
SENP7 inh: SENP7 protease inhibition. Q9BQF6. recombinant SENP7, Z-RLRGG-aminoluciferin luminescence, 40 min. inhibition, % at 5 µM. hit rate 1.5% among 330,000. AID 434973;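 active means inhibition above about 50% at the single test dose, limit read from the data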;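 further: plate controls were DMSO with enzyme for no effect and no enzyme buffer wells for full effect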
SENP8 conf: human SENP8 inhibition, confirmed; shares compounds with SENP7 inh; Recombinant SENP8, Z-RLRGG-aminoluciferin luminescence, 60 min; inhibition, % at 12.5 µM; hit rate 40% among 6,200; AID 488912;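 active means mean inhibition across replicates above about 50%, limit read from the data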
SENP6 conf: human SENP6 inhibition, confirmed; hit rate 58% among 6,200; inhibition, % at 12.5 µM; recombinant SENP6, Z-RLRGG-aminoluciferin luminescence; shares compounds with SENP7 inh
SENP7 confirm: confirmation of human SENP7 protease inhibitors; recombinant SENP7, Z-RLRGG-aminoluciferin luminescence, 40 min; inhibition, % at 12.5 µM; shares compounds with SENP7 inh; hit rate 69% among 6,200
Casp3 select: caspase-3 inhibition (SENP selectivity assay) | shares compounds with SENP7 inh | purified caspase-3, Z-DEVD-aminoluciferin luminescence, 60 min | inhibition, % at 12.5 µM | hit rate 60% among 6,200;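 active means mean inhibition above about 50%, limit read from the data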;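 further: plate controls were enzyme with DMSO for no effect and wells without caspase-3 for full effect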
Target sequence (P42574 28-227 limits assumed): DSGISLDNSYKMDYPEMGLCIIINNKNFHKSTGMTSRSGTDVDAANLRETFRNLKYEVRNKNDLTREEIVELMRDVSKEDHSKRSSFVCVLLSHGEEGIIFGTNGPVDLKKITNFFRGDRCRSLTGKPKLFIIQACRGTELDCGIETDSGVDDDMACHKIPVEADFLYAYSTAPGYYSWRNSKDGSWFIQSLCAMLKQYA
Luc interf: counter-screen for SENP inhibitors: luminescence interference; hit rate 39% among 6,200; Pre-incubated SENP8/Z-RLRGG-aminoluciferin, luciferase luminescence interference; AID 488919; inhibition, % at 12.5 µM; shares compounds with SENP7 inh;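 active means mean inhibition above about 50% when retested at one dose, limit read from the data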;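 further: plate controls were DMSO wells with completed reaction for no effect and substrate without enzyme for full effect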
An asterisk follows results filed as active; ! = not active in a repeat. This is a sample that favours compounds with a hit; in the whole collection about 2.4% have one here.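 How the source made its calls, unless noted: active means mean inhibition above about 50% in the one-dose retest (limit read from the data); inactive means the rest.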

How did COc1cccc(-c2nc(-c3ccccc3)no2)c1 do in these assays?
SENP8 block-1: 89*; Platelet DG rel: 8; SENP8 block-2: 22; SENP6 block: 95*; SENP7 inh: 95*; SENP8 conf: 87*; SENP6 conf: 93*; SENP7 confirm: 98*; Casp3 select: 85*; Luc interf: 83*

What do the screens show for `C[C@@H](CC#N)CN1CC[C@H](C(C)(C)C)CCC1=O`?
SENP8 block-1: -6; Platelet DG rel: 8; SENP8 block-2: -9; SENP6 block: 1; SENP7 inh: -2

What do the screens show for `O=C(O/N=C1\CCCc2ccccc21)c1ccc(F)cc1`?
SENP8 block-1: 72*; Platelet DG rel: 4; SENP8 block-2: 9; SENP6 block: 78*; SENP7 inh: 95*; SENP8 conf: 11; SENP6 conf: 55*; SENP7 confirm: 26; Casp3 select: 42; Luc interf: 14

What do the screens show for `CC(=O)Oc1ccc(-c2csc(Nc3cccc(C)n3)n2)cc1`?
SENP8 block-1: 87*; Platelet DG rel: -2; SENP8 block-2: 4; SENP6 block: 73*; SENP7 inh: 87*; SENP8 conf: 11; SENP6 conf: 50; SENP7 confirm: 55*; Casp3 select: 70*; Luc interf: 2

What do the screens show for `Cc1nc2ccc(NC(=O)c3ccc4ccccc4n3)cc2s1`?
SENP8 block-1: 6; Platelet DG rel: 2; SENP8 block-2: 1; SENP6 block: 3; SENP7 inh: 71*; SENP8 conf: 11; SENP6 conf: 12; SENP7 confirm: 40; Casp3 select: 51*; Luc interf: 5

What do the screens show for `COc1cc(/C=C/c2ccc3cccc(O)c3n2)cc(Cl)c1OC`?
SENP8 block-1: 47; Platelet DG rel: -1; SENP8 block-2: -63; SENP6 block: 58*; SENP7 inh: 55*; SENP8 conf: -15; SENP6 conf: 23; SENP7 confirm: -3; Casp3 select: 13; Luc interf: 5

What do the screens show for `COc1ccc(-c2n[nH]c(C)c2-c2ccc(Cl)cc2)c(O)c1`?
SENP8 block-1: -7; Platelet DG rel: 3; SENP8 block-2: 11; SENP6 block: -9; SENP7 inh: 6

What do the screens show for `COc1ccc(C2Nc3ccccc3C(=O)N2Cc2ccco2)cc1CN1C(=O)c2ccccc2C1=O` (configuration not stated)?
SENP8 block-1: -1; Platelet DG rel: -5; SENP8 block-2: -67; SENP6 block: -4; SENP7 inh: 66*!; SENP8 conf: 3; SENP6 conf: 8; SENP7 confirm: 10; Casp3 select: 5; Luc interf: 6

Results for COc1ccccc1NC(=O)Nc1ccccc1N1CCOCC1 ?
SENP8 block-1: -5; Platelet DG rel: 5; SENP8 block-2: 20; SENP6 block: -49; SENP7 inh: 1

Results for COc1ccc(C(=O)/C=C/c2cccs2)c(OC(=O)c2cccc([N+](=O)[O-])c2)c1 ?
SENP8 block-1: 67*; Platelet DG rel: 8; SENP8 block-2: 29; SENP6 block: 79*; SENP7 inh: 39; SENP8 conf: 31; SENP6 conf: 39; SENP7 confirm: 19; Casp3 select: 44; Luc interf: 2

Results for CC(=O)Nc1ccc(-c2ccnc3c2CC(C(=O)NCCC(F)(F)F)O3)cc1 (configuration not stated) ?
SENP8 block-2: -8

How did CC(=O)Nc1ccc(-c2cn3cc(C)ccc3n2)cc1 do in these assays?
SENP8 block-1: -19; Platelet DG rel: 9; SENP8 block-2: -276; SENP6 block: 3; SENP7 inh: -5

Results for O=C(NC(Cc1cn(Cc2ccccc2)cn1)C(=O)O)OCC1c2ccccc2-c2ccccc21 (configuration not stated) ?
SENP8 block-2: 0
